# From PubChem BioAssay AID651629 (Sanford-Burnham Center for Chemical Genomics, 2012)
# The list shows a part of the results. Values without a mark were called inactive. Activity calls are given as the source filed them.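 The calls were made as follows: active = mean inhibition across replicates of 40% or more; inactive = mean inhibition below 40%.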
# Experiment: TAG lipid buildup inhibition in H9c2 – cell-based, single concentration, Nile Red fluorescence, confirmation (AID 651629);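 also: plate controls were DMSO only wells for no effect and Triacsin C treated wells for full effect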
# Conditions: H9c2 lipid accumulation, at 12.5 µM, active compounds read high, cells loaded with 200 µM oleic acid
row,SMILES,inhibition
1,CN(C)C(=O)c1cccc(-c2cnc3c(NC=O)cc(-c4ccc(C(=O)N5CCOCC5)cc4)cn23)c1,58% (active)
2,COc1ccc(Nc2cc(=O)oc3ccccc23)cc1,50.6% (active)
3,Oc1cccc2cc(-c3ccncc3)cnc12,71.1% (active)
4,Cc1ccccc1NC(=O)CSc1nc2ccc(Nc3nc(N4CCOCC4)nc(N4CCOCC4)n3)cc2s1,77.3% (active)
5,Cc1cc(NC(=O)CSc2nc(C(C)C)nc3sc4c(c23)CCC(C)C4)no1 (stereo unspecified),51.7% (active)
6,CCN(CC)CCC(c1ccc2c(c1)OCO2)c1c(OC)cc(OC)c2c(-c3ccccc3)cc(=O)oc12 (stereo unspecified),47.8% (active)
7,CN(C)C(=S)N=c1ssc(=S)n1Cc1ccco1,62.1% (active)
8,CCOC(=O)N1CCN(C(=O)c2ccccc2N(Cc2ccccc2)S(=O)(=O)c2ccc(OC)cc2)CC1,64.1% (active)
9,CN(C)CC(O)COc1ccc(C(C)(C)c2ccc(OCC(O)CN(C)C)cc2)cc1 (stereo unspecified),20.9%
10,COC(C[C@H](O)CC(=O)COCc1ccccc1)OC,-3.23%
11,CCOCCC(=O)Nc1ccc2c(c1)c(=O)n(C)n2-c1ccc2ccccc2c1,47.5% (active)
12,CN(/N=C/c1ccccc1)C(=S)c1ccccc1,12.5%
13,Cc1ccc(/C=N/NC(=S)Nc2cccc(S(=O)(=O)N(C)C)c2)o1,20.8%
14,O=C1c2ccccc2C(=O)c2c1cccc2N1CCN(C/C=C/c2ccccc2)CC1,64% (active)
15,COc1ccccc1C1C2=C(COC2=O)Nc2cc3c(cc21)OCO3 (stereo unspecified),61.4% (active)
16,CCCC(=O)Nc1nc2ccc(NC(=O)c3c(F)c(F)c(OC)c(F)c3F)cc2s1,69% (active)
17,COc1ccc2sc(-c3ccc(N(C)C)cc3)c(C#CCO)c2c1,85.7% (active)
18,CCCCN1C(=O)/C(=C/C=C2/C=Cc3ccccc3N2CC)SC1=S,127% (active)
19,COc1cc(NC(=O)c2cncc(-c3ccc(C#N)cc3)c2)cc(C(=O)Nc2cccc(C(F)(F)F)c2)c1,39.1%
20,Cc1ccc(-c2nc3ccccc3[nH]2)cc1NC(=O)c1sc2ccccc2c1Cl,35.7%
21,O=C(Nc1nc(-c2ccncc2)cs1)C1COc2ccccc2O1 (stereo unspecified),31.4%
22,CC1(C(=O)NCc2ccco2)Cc2c(-c3ccc4c(c3)OCO4)ccnc2O1 (stereo unspecified),61.9% (active)
23,COC(=O)c1ccc(NCc2cc(O)ccc2O)cc1,29.9%
24,COc1ccccc1NC1=NC(c2ccc(Cl)cc2)N=C(N)N1 (stereo unspecified),74.9% (active)
25,O=C(Nc1cc2c3c(c1)C1CCCC1CN3CC1CCCC21)c1ccc([N+](=O)[O-])cc1 (stereo unspecified),56.6% (active)
26,Cc1cc(N/N=C\c2ccc(Br)cc2)nc(-n2nc(C)cc2C)n1,58.6% (active)
